Results from PubChem BioAssay (NCATS).
Results filed as inconclusive are left out. The source made the active and inactive calls. Calls come from the whole dose curve; as a rule, active = well fitted curve in the direction sought with a large enough effect; inconclusive = small, poorly fitted or top-dose-only effect, or another doubt; inactive = no such curve, though single readings can be large; an effect the other way counts as inactive or inconclusive.

Columns and labels:
[1] = qHTS of pediatric cancer cell lines to identify multiple opportunities for drug repurposing: Primary screen for MG 63 (6-TG R) cells (AID 1347105); settings: MG 63 (6-TG R) viability, CellTiter-Glo, 48 h; series mostly up to 46 µM; note: nearly all actives have a fitted effect of over 50% in size
Outline: (§1)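 Quantitative HTS format: each compound titrated (MIPE 11 points from 0.78 nM, NPC 8 points from 0.59 nM) onto cells plated 5 hours earlier. After 48 h at 37 degrees C, CellTiter-Glo luminescence was recorded.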

[2] = qHTS of pediatric cancer cell lines to identify multiple opportunities for drug repurposing: Primary screen for control Hh wild type fibroblast cells (AID 1347106); settings: Hh wild-type fibroblast viability, CellTiter-Glo luminescence, 48 h; series mostly up to 46 µM;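 note: a drop in luminescence marks cytotoxicity and a rise apparent proliferation; nearly all actives have a fitted effect of over 55% in size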
Outline: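 Cells (500-1,000/well) in growth media were settled 5 h at 37 degrees C, then given compounds for 48 h. Viability was read as CellTiter-Glo luminescence. Primary runs used MIPE at 11 points (0.78 nM-46 µM) and NPC at 8 points (0.59 nM-46 µM); follow-ups used 11 points.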

[3] = qHTS of pediatric cancer cell lines to identify multiple opportunities for drug repurposing: Primary screen for Rh30 cells (AID 1347107); settings: Rh30 rhabdomyosarcoma viability, CellTiter-Glo luminescence, 48 h; series mostly up to 46 µM; note: nearly all actives have a fitted effect of over 75% in size
Outline: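 Viability after 48 h compound treatment at 37C, 500-1,000 cells/well, read as ATP luminescence with CellTiter-Glo. Primary screens used 11-point (MIPE, 0.78 nM-46 µM) or 8-point (NPC, 0.59 nM-46 µM) final concentrations; follow-up screens used 11-point dilutions.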

[4] = qHTS of pediatric cancer cell lines to identify multiple opportunities for drug repurposing: Primary screen for Rh41 cells (AID 1347108); settings: Rh41 rhabdomyosarcoma viability, CellTiter-Glo luminescence, 48 h; series mostly up to 46 µM;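 note: luminescence drop marks cytotoxic hits; nearly all actives have a fitted effect of over 70% in size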
Outline: as §1

Measured: Potency

O=C1C(=O)c2ccccc2C(O)=C1C1CCC(c2ccc(Cl)cc2)CC1 (centres undefined)
inactive: all assays above

O=C1OC2(c3ccccc31)c1cc(Br)c(O)c(Br)c1Oc1c2cc(Br)c(O)c1Br
inactive: all assays above

Cc1cc(NS(=O)(=O)c2ccc(N)cc2)nc(C)n1
inactive: all assays above

CCc1cc(Cl)c(OC)c(C(=O)NC[C@@H]2CCCN2CC)c1O
inactive: all assays above

Cc1nc(-c2ccc(Cl)cc2)oc1COC(C)(C)C(=O)O
inactive: all assays above

COc1cc(O)c(C(=O)c2ccccc2)cc1S(=O)(=O)O
inactive: all assays above

N[C@H](C(=O)O)[C@@H](O)c1ccc(O)c(O)c1
inactive: all assays above

O=C(O)CCNC(=O)c1ccccc1
inactive: all assays above

CN1CCN(c2c(F)cc3c(=O)c(C(=O)O)cn4c3c2SCC4)CC1
inactive: all assays above

FC(F)(F)C(F)(F)C(F)(F)C(F)(F)C(F)(F)C(F)(F)C(F)(F)C(F)(F)Br
inactive: all assays above

Nc1nc(-c2ccccc2)c(Br)c(=O)[nH]1
inactive: all assays above

Cn1c(=O)c2[nH]c(Br)nc2n(C)c1=O
inactive: all assays above

CC(=O)OCC1=C(C(=O)O)N2C(=O)[C@@H](NC(=O)CSc3ccncc3)[C@H]2SC1
inactive: all assays above

C[N+]1(CC2COC(c3ccccc3)(C3CCCCC3)O2)CCCCC1 (centres undefined)
inactive: all assays above

CCNC(=O)/C=C/c1cccc(Br)c1
inactive: all assays above

Nc1ccc(S(=O)(=O)Nc2cnc3ccccc3n2)cc1
inactive: all assays above

CCC1Nc2cc(Cl)c(S(N)(=O)=O)cc2S(=O)(=O)N1 (centres undefined)
inactive: all assays above

C#C[C@]1(O)CC[C@H]2[C@@H]3[C@H](C)CC4=C(CCC(=O)C4)[C@H]3CC[C@@]21C
inactive: all assays above

Cc1cc2c(OCC(CNC(C)(C)C)OC(=O)c3ccccc3)cccc2[nH]1 (centres undefined)
inactive: all assays above

CCCCOC(=O)CC(CC(=O)OCCCC)(OC(C)=O)C(=O)OCCCC
inactive: all assays above

CN(C)CCN1C(=O)c2ccccc2N(C)c2ccccc21
inactive: all assays above

FC1(F)C(F)(F)C(F)(F)C2(F)C(F)(F)C(F)(F)C(F)(F)C(F)(F)C2(F)C1(F)F (centres undefined)
inactive: all assays above

CCN(CC)CCOC(=O)C(Cc1cccc2ccccc12)CC1CCCO1 (centres undefined)
inactive: all assays above

CCCCC(CC)CN1CN(CC(CC)CCCC)CC(C)(N)C1 (centres undefined)
inactive: all assays above

O=C(O)P(=O)(O)O
inactive: all assays above

CCc1oc2ccccc2c1C(=O)c1cc(I)c(O)c(I)c1
inactive: all assays above

O=C1c2cccc3c2[C@H](CCC3)CN1[C@@H]1CN2CCC1CC2
inactive: all assays above

Cc1cn([C@H]2C[C@H](F)[C@@H](CO)O2)c(=O)[nH]c1=O
inactive: all assays above

Cc1cccc(C)c1NC(=O)CN1CCCCCC1
inactive: all assays above

OCc1ccccn1
inactive: all assays above

CCCCC(CC)COC(=O)/C=C/c1ccc(OC)cc1 (centres undefined)
inactive: all assays above

CCOc1ccccc1C(N)=O
inactive: all assays above

NCCNc1cccc2ccccc12
inactive: all assays above

CCc1ccc(C(=O)C(C)CN2CCCCC2)cc1 (centres undefined)
inactive: all assays above

CO[C@]12C[C@@H](COC(=O)c3cncc(Br)c3)CN(C)[C@@H]1Cc1cn(C)c3cccc2c13
inactive: all assays above

CCCCCCCCCCCCCCCC(=O)O
inactive: all assays above
